Results on 30 sequences are retold here after PubChem BioAssay AID1508600 (Functional Genomics Laboratory (NCATS/FGL), 2020).

The campaign covered roughly 53,000 sequences. About 3,700 (7%) were called active. Shown is part of a subset that was picked to be rich in actives. Values without a mark were called inactive.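 How the source made its calls: active means gene knockdowns whose robust z-score for IL-1 alpha signal is at least 2 or at most -2, so actives lie on both sides; inactive means the rest.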

The experiment is described as follows: Components of the Cytosolic LPS Sensing Pathway: Gene Identification via Genome-wide siRNA Screen.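 Further: robust z of the log signal after scaling to non-targeting control siRNA wells of the plate.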 Particulars: RAW264.7 macrophages, IL-1a HTRF, actives lie on both sides, screened at 100 nM (by protocol), cells primed 5 h with Pam3CSK4 first. The method in brief: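 RAW264.7; siRNA 100 nM final, RNAiMAX, 48h 37 degrees C; Pam3CSK4 5 h; LipidA + TransIT-TKO 24 h; IL-1a HTRF; CellTiter-Glo viability; robust z vs negative-control median.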
On the technique in general: In TR-FRET formats the signal depends on donor and acceptor labels being close together.
With GAUCAAAGCGGCGUACUACTT against Dnajc30, the z-score is 0.738. With AUUCGGGAAAAUUUUAGACTT against Rbfox3 the figure was -0.171. With GGGCUAAUUGUGAACAUUUTT against Slc7a1 the figure was 3.35 (active). For GGGCUCGUAAAGAAAGAAGTT against Cep41, the z-score was -1.15. With GGUGGCCAAACAGGAAAAGTT against Fau the figure was 0.91; with GCUAUUGGGUAGAUUGAUATT against Baat, 0.251.

For GGAAGGAACCGUUCUAUAATT against Serpinc1, the z-score is 0.221. With GCAACUCAGAAUGUAGUGUTT against Gnai1 the figure was 0.298. Turning to CCUGCUCAGGACGACUUUUTT against Defa20, the z-score was -1.63. GCCCUCUUAUCUGAAUAAUTT against Stk17b: the z-score is 2.19 (active). With GGUUCAAGAGGAGACUACUTT against BC005624 the figure was -0.127; with GGUUCAAAUGUUGCAUAGUTT against Klrc2, 0.597. As to GGAAACUACAAAUUUGGCATT against Krtap6-2, the z-score is 0.195. For the sequence GGAGCUUAAAGUGAGCGGCTT against Lage3, the z-score is -0.859.

On to GGGACAGUACAGAGUGCUGTT against Hmx1, for which the z-score was 0.755.

In the case of GCAAGUGCGGAAGAAAGGATT against Afap1l2, the z-score was 0.0285. Take GGACGGCAAAUUUGGUUUCTT against Mmp9: the z-score was 1.28. As for GCGGCAUGGACUUAGUAAATT against Fbxo5, the z-score was 3.11 (active). With GGAAAGUCCUUCAUCAGCATT against Cep120 the figure was -2.91 (active). With GCAGUCUUUUGGAUAGGUUTT against Ccni the figure was 0.86; with GGAACUAAAUGUGAAACAUTT against Ift52, -2.07 (active); with GGAUUCUUUGGUCUAUUUCTT against Pudp, -0.308. For the sequence CCCAGUAAAUAAGAGUACATT against Treml1, the z-score is -1.33. In the case of GGAUAAAUGCCAUUUUGGATT against Cpeb1, the z-score was -0.664. With GCUCCAUUAUGCCAGACUATT against Madcam1 the figure was 0.8. For the sequence GGCUUCCUCCACUCUUUCCTT against Rhbg, the z-score was -1.81. GGUUUUUUGUAGCAAACAGTT against Phc2: the z-score is -2.7 (active).

GGUAUUAUGACUGUAAAGGTT against Endou: the z-score is 0.0412. For the sequence GGAAACACCAAGAUUCCAGTT against Sprr3, the z-score is -0.445. As for GCUUGGCUUCAGCAUAUGCTT against Phox2b, the z-score was -0.867.
